Reference: PubChem BioAssay (NCI)
This is part of a sample that, as a whole, favours compounds with a hit. Of some 79,000 tested, about 15% had one in any assay. The source made the active and inactive calls. Rule as the data show it: active = growth inhibition above about 70%; inactive = the rest.

Key:
[1] = NCI Yeast Anticancer Drug Screen. Data for the rad52 strain (AID 147);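 also: 0% = growth of vehicle-treated control cultures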; settings: S. cerevisiae rad52 mutant growth inhibition, hits give high values
In short: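 Inhibition of yeast growth, referenced to vehicle controls, was the measured output for a strain with defective DNA damage repair.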

[2] = NCI Yeast Anticancer Drug Screen. Data for the wt1 strain (AID 149);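 also: 0% = growth of vehicle-treated wt1 cultures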; settings: S. cerevisiae wt1 strain (SPY 50644) growth inhibition, hits give high values
In short: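 Compounds are added to wt1 yeast cultures. Growth is then measured. Inhibition is expressed relative to vehicle-treated controls.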

[3] = NCI Yeast Anticancer Drug Screen. Data for the rad50EPP+ strain (AID 151);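 also: 0% = growth of vehicle-treated control cultures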; settings: S. cerevisiae rad50 mutant strain, hits give high values
In short: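 Genetically defined yeast (rad50EPP+, DNA damage repair alteration) is grown with compound, and inhibition of growth is expressed relative to vehicle-treated controls.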

[4] = NCI Yeast Anticancer Drug Screen. Data for the mgt1 strain (AID 153); settings: S. cerevisiae mgt1 mutant growth inhibition, hits give high values
In short: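 In the mgt1 strain, test compounds were added and growth inhibition was determined relative to vehicle-treated controls.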

[5] = NCI Yeast Anticancer Drug Screen. Data for the rad50 strain (AID 155);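 also: 0% = growth of vehicle-only cultures of the same strain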; settings: S. cerevisiae rad50 strain growth inhibition, hits give high values
In short: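 Inhibition values express reduced yeast growth in compound-treated cultures relative to vehicle-treated controls.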

[6] = NCI Yeast Anticancer Drug Screen. Data for the mec2-1 strain (AID 157); settings: S. cerevisiae mec2-1 strain, hits give high values
In short: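 Each compound was tested on mec2-1 yeast, a strain altered in DNA damage repair or cell cycle control. Growth inhibition is reported relative to vehicle.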

[7] = NCI Yeast Anticancer Drug Screen. Data for the rad14 strain (AID 159);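 also: 0% = growth of vehicle-treated control cultures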; settings: S. cerevisiae rad14 strain growth inhibition, hits give high values
In short: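 A mutant yeast strain defective in DNA damage repair is treated with compound; inhibition of its growth is scored against untreated, vehicle-exposed cultures.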

[8] = NCI Yeast Anticancer Drug Screen. Data for the sgs1 mgt1 strain (AID 161);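 also: 0% = growth of cultures given vehicle only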; settings: S. cerevisiae sgs1 mgt1 strain, hits give high values
In short: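 Inhibition of yeast growth, normalised to vehicle-treated controls, is reported for a strain bearing genetic alterations in DNA damage repair.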

[9] = NCI Yeast Anticancer Drug Screen. Data for the CLN2oe strain (AID 163);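 also: 0% = growth of vehicle-only control cultures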; settings: S. cerevisiae CLN2oe strain, hits give high values
In short: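 First, the altered yeast strain was treated with each compound; second, its growth was measured; finally, inhibition was derived by comparison with vehicle controls.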

[10] = NCI Yeast Anticancer Drug Screen. Data for the cln2 rad14 strain (AID 165);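 also: 0% = growth equal to vehicle treated cultures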; settings: S. cerevisiae cln2 rad14 strain, hits give high values
In short: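 Test compounds were added to cln2 rad14 yeast cultures; inhibition of growth was then determined by comparison with vehicle treatment.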

[11] = NCI Yeast Anticancer Drug Screen. Data for the bub3 strain (AID 167); settings: S. cerevisiae bub3 mutant strain, hits give high values
In short: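 Steps: expose the mutant yeast strain to compound; grow alongside vehicle-treated cultures; measure growth; express inhibition against the vehicle cultures.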

[12] = NCI Yeast Anticancer Drug Screen. Data for the wt2 strain (AID 169);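 also: 0% = growth of vehicle-treated yeast cultures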; settings: S. cerevisiae wt2 strain growth inhibition, hits give high values
In short: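 The panel's yeast strains carry defined changes in DNA repair or cell cycle genes. Each strain is grown with compound, and growth loss is scored relative to vehicle.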

[13] = NCI Yeast Anticancer Drug Screen. Data for the mlh1 strain (AID 171);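 also: 0% = growth of vehicle-treated control cultures of the same strain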; settings: S. cerevisiae mlh1 strain growth inhibition, hits give high values
In short: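 Inhibition values reflect reduced yeast growth in the presence of compound, referenced to vehicle controls, using a strain chosen for its alteration in DNA repair or cell cycle control.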

[14] = NCI Yeast Anticancer Drug Screen. Data for the mlh1 rad18 strain (AID 175); settings: S. cerevisiae mlh1 rad18 strain growth inhibition, hits give high values
In short: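 Inhibition values reflect reduced growth of mutant yeast versus vehicle-treated controls following compound exposure; the mutations affect DNA damage repair.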

[15] = NCI Yeast Anticancer Drug Screen. Data for the rad18 strain (AID 177); settings: S. cerevisiae rad18 mutant growth inhibition, hits give high values
In short: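 Steps: expose repair-mutant yeast to compound; measure growth; express as inhibition relative to vehicle control.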

[16] = at 5.0 µM (retest, dose inferred, filed as 0.5)
[17] = at 50.0 µM (retest, dose inferred, filed as 5.0)

Measured: growth inhibition

CC(NCCN(C)C)C1CCC2C3CCc4cc(O)ccc4C3CCC12C (stereo not drawn)
active: [1]; at 33.0 µM 93% | [1]; at 100.0 µM 95% | [2]; at 100.0 µM 97% | [3]; at 33.0 µM 90% | [3]; at 100.0 µM 96% | [4]; at 33.0 µM 75% | [4]; at 100.0 µM 97% | [5]; at 33.0 µM 92% | [5]; at 50.0 µM 81% | [5]; at 100.0 µM 93% | [6]; at 100.0 µM 97% | [7]; at 100.0 µM 98% | [8]; at 50.0 µM 91.2% | [9]; at 100.0 µM 95% | [11]; at 33.0 µM 76% | [11]; at 100.0 µM 94% | [12]; at 33.0 µM 84% | [12]; at 100.0 µM 97% | [13]; at 33.0 µM 78% | [13]; at 100.0 µM 97% | [14]; at 50.0 µM 82.4% | [15]; at 33.0 µM 91% | [15]; at 100.0 µM 95%
inactive: [1]; at 1.2 µM 6% | [1]; at 3.7 µM 16% | [1]; at 11.0 µM 57% | [2]; at 1.2 µM -4% | [2]; at 3.7 µM -1% | [2]; at 11.0 µM 7% | [2]; at 33.0 µM 43% | [3]; at 1.2 µM 26% | [3]; at 3.7 µM 41% | [3]; at 11.0 µM 66% | [4]; at 1.2 µM 0% | [4]; at 3.7 µM 1% | [4]; at 11.0 µM 13% | [5]; at 1.2 µM 14% | [5]; at 3.7 µM 19% | [5]; [16] -10% | [5]; at 11.0 µM 57% | [5]; [17] 55% | [6]; at 1.2 µM 2% | [6]; at 3.7 µM 5% | [6]; [16] 2% | [6]; at 11.0 µM 14% | [6]; at 33.0 µM 68% | [6]; [17] 49% | [6]; at 50.0 µM 61.2% | [7]; at 1.2 µM 3% | [7]; at 3.7 µM 4% | [7]; at 11.0 µM 13% | [7]; at 33.0 µM 65% | [8]; [16] 7% | [8]; [17] 47% | [9]; at 1.2 µM 1% | [9]; at 3.7 µM 1% | [9]; at 11.0 µM 11% | [9]; at 33.0 µM 61% | [10]; [16] 35% | [10]; [17] 29% | [10]; at 50.0 µM 41.7% | [11]; at 1.2 µM 6% | [11]; at 3.7 µM 11% | [11]; [16] -4% | [11]; at 11.0 µM 33% | [11]; [17] 44% | [11]; at 50.0 µM 63.1% | [12]; at 1.2 µM -1% | [12]; at 3.7 µM 0% | [12]; at 11.0 µM 15% | [13]; at 1.2 µM 4% | [13]; at 3.7 µM 4% | [13]; at 11.0 µM 26% | [14]; [16] 4% | [14]; [17] 59% | [15]; at 1.2 µM 22% | [15]; at 3.7 µM 20% | [15]; at 11.0 µM 52%
